Measured values reported in PubChem BioAssay (Tox21).
“And” between values parts separate entries of the source, which are not always exact repeats. Identical values can stand only once. Values without a mark were called inactive. Records with an inconclusive call do not appear. Where a call stands in place of a potency, no number is given. The source made the active and inactive calls. Unless noted, calls come from the whole dose curve; as a rule, active = well fitted curve in the direction sought with a large enough effect in the repeat runs; inconclusive = weak or mixed curves; inactive = no such curve, though single readings can be large; an effect the other way counts as inactive or inconclusive.

What was measured:
[1] = qHTS assay to identify small molecule agonists of the hypoxia (HIF-1) signaling pathway - cell viability counter screen (AID 1224844; calls by dose curve; note: nearly all actives have a fitted effect of over 50% in size)
Outline: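 Luminescent ATP content (CellTiter-Glo, 30 min, room temperature) served as the viability measure in HRE-bla ME-180 cells exposed to compounds for 17 hrs in low-serum medium (0.5% dialyzed FBS).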

[2] = qHTS assay to identify small molecule agonists of H2AX (AID 1224845; active = well fitted activation curve with a large enough effect in the signal ratio in the repeat runs, not every such curve was filed as active; the % refers to the signal ratio)
Outline: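 Wild-type CHO-K1 cells plated overnight, then exposed 3 hr at 37C to compounds at 15 concentrations (0.76% DMSO). Lysed, then HTRF anti-pH2AX(S139)-cryptate/anti-H2AX-d2 detection after 24 hr at room temperature; emissions 665 and 620 nm.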

[3] = qHTS assay to identify small molecule agonists of the hypoxia (HIF-1) signaling pathway (AID 1224846; active = well fitted activation curve with a large enough effect in the signal ratio in the repeat runs, not every such curve was filed as active; the % refers to the signal ratio)
Outline: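 Measured by blue/green FRET after loading CCF4-AM: beta-lactamase expressed from a hypoxia response element in ME-180 cells. Test agents were delivered in DMSO and left 17 hrs; cells had been plated 5 hrs earlier in low-serum (0.5% dialyzed FBS) medium.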

[4] = qHTS assay to identify small molecule agonists of H2AX - cell viability counter screen (AID 1224847; calls by dose curve; note: top concentration of the series differs between compounds; nearly all actives have a fitted effect of over 30% in size)
Outline: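 Compounds tested at 15 concentrations were incubated 3 hr at 37C with wild-type CHO-K1 cells; cellular ATP-based luminescence (CellTiter-Glo) indicated viability.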

[5] = qHTS RealTime-Glo MT Cell Viability Assay in HepG2 cells - 24 hour (AID 1224867); note: nearly all actives have a fitted effect of over 50% in size
Outline: (§1)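 Compound treatment began 5 h after plating HepG2 cells (600/well) with NanoLuc luciferase and prosubstrate. Plates stayed at 37 C for 40 h; luminescence was captured at six time points, 0 h through 40 h.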

[6] = qHTS RealTime-Glo MT Cell Viability Assay in HEK293 cells - 32 hour (AID 1224868); note: nearly all actives have a fitted effect of over 50% in size; note: potency is the fitted concentration of half-maximal effect; for activity change, negative = cytotoxic: top concentration of the series differs between compounds
Outline: (§2)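 Quantitative high-throughput screen of the Tox21 10K library in HEK293: cells and RealTime-Glo reagents plated together, compound added at 5 h, luminescence monitored through 40 h at 37 C.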

[7] = qHTS RealTime-Glo MT Cell Viability Assay in HepG2 cells - 40 hour (AID 1224870); note: nearly all actives have a fitted effect of over 50% in size
Outline: (§3)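 HepG2 cells mixed with RealTime-Glo MT reagents (NanoLuc plus cell-permeant prosubstrate) were seeded at 600 cells/well, incubated 5 h at 37 C/5% CO2, then pinned with compounds in DMSO; nonlytic luminescence tracked viability during 40 h treatment.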

[8] = A CellTox Green Cytotoxicity Assay to monitor cytotoxicity in HEK293 cells - 40 hour (AID 1224871); note: nearly all actives have a fitted effect of over 45% in size
Outline: (§4)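 Each value comes from one timepoint of a single continuous run in which HEK293 cells with CellTox Green were exposed to compound for up to 40 h at 37 C, dye fluorescence rising with cell death.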

[9] = qHTS RealTime-Glo MT Cell Viability Assay in HEK293 cells - 16 hour (AID 1224872)
Outline: as §2

[10] = qHTS RealTime-Glo MT Cell Viability Assay in HepG2 cells - 8 hour (AID 1224873); note: nearly all actives have a fitted effect of over 55% in size
Outline: as §3

[11] = qHTS RealTime-Glo MT Cell Viability Assay in HEK293 cells - 40 hour (AID 1224874); settings: RealTime-Glo luminescence; max response: active compounds read low; note: nearly all actives have a fitted effect of over 50% in size; note: potency is the fitted concentration of half-maximal effect
Outline: (§5)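 qHTS format; HEK293 cells with NanoLuc/prosubstrate reagent, 37 C/5% CO2 for 5 h pre-dosing; compounds 23 nL in DMSO; luminescence at each time point reflects viable cells.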

[12] = A CellTox Green Cytotoxicity Assay to monitor cytotoxicity in HEK293 cells - 24 hour (AID 1224875); note: series mostly up to about 77 µM; nearly all actives have a fitted effect of over 45% in size
Outline: as §4

[13] = A CellTox Green Cytotoxicity Assay to monitor cytotoxicity in HepG2 cells - 16 hour (AID 1224876); note: nearly all actives have a fitted effect of over 45% in size
Outline: (§6)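 Continuous culture of HepG2 cells with a membrane-impermeant DNA dye; rising fluorescence marks dead cells. Compound exposure lasted up to 40 h at 37 C, with reads every 8 h from 0 h.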

[14] = qHTS RealTime-Glo MT Cell Viability Assay in HepG2 cells - 32 hour (AID 1224877); note: nearly all actives have a fitted effect of over 55% in size
Outline: as §1

[15] = A CellTox Green Cytotoxicity Assay to monitor cytotoxicity in HepG2 cells - 24 hour (AID 1224878); note: nearly all actives have a fitted effect of over 45% in size
Outline: as §6

[16] = A CellTox Green Cytotoxicity Assay to monitor cytotoxicity in HepG2 cells - 40 hour (AID 1224879); note: nearly all actives have a fitted effect of over 40% in size
Outline: as §6

[17] = qHTS RealTime-Glo MT Cell Viability Assay in HEK293 cells - 0 hour (AID 1224880)
Outline: as §5

[18] = A CellTox Green Cytotoxicity Assay to monitor cytotoxicity in HEK293 cells - 0 hour (AID 1224869); note: nearly all actives have a fitted effect of over 50% in size
Outline: as §4

CN1C(=O)CN=C(c2ccccc2)c2cc([N+](=O)[O-])ccc21
Potency [1]: inactive
Potency [2]: inactive
outcome [3]: inactive
Potency [4]: inactive
Potency [5]: inactive
Potency [6]: inactive
Potency [7]: inactive
Potency [8]: inactive
Potency [9]: inactive
Potency [10]: inactive
max response [11]: -12%
Potency [12]: inactive
Potency [13]: inactive
Potency [14]: inactive
Potency [15]: inactive
Potency [16]: inactive
outcome [17]: inactive

C=CC(=O)OCC
Potency [1]: inactive
Potency [2]: inactive
outcome [3]: inactive
Potency [4]: inactive
Potency [5]: inactive
Potency [6]: inactive
Potency [7]: inactive
Potency [8]: inactive
Potency [9]: inactive
Potency [10]: inactive
max response [11]: -11.3%
Potency [12]: inactive
Potency [13]: inactive
Potency [14]: inactive
Potency [15]: inactive
Potency [16]: inactive
outcome [17]: inactive

Cc1ccc(N)c(C)c1
Potency [1]: inactive
Potency [2]: inactive
outcome [3]: inactive
Potency [4]: inactive
Potency [5]: inactive
Potency [6]: inactive
Potency [18]: inactive
Potency [7]: inactive
Potency [8]: inactive
Potency [10]: inactive
max response [11]: 4.9% and -12.6%
Potency [12]: inactive
Potency [13]: inactive
Potency [14]: inactive
Potency [15]: inactive
Potency [16]: inactive
outcome [17]: inactive

CC(O)CN1CCN(CC(=O)[O-])CCN(CC(=O)[O-])CCN(CC(=O)[O-])CC1.[Gd+3] (stereo not given)
Potency [1]: inactive
Potency [2]: inactive
outcome [3]: inactive
Potency [4]: inactive
Potency [6]: inactive
Potency [18]: inactive
Potency [7]: inactive
Potency [8]: inactive
Potency [9]: inactive
Potency [10]: inactive
max response [11]: 3.85%
Potency [12]: inactive
Potency [13]: inactive
Potency [15]: inactive
Potency [16]: inactive
outcome [17]: inactive

CCCCCCCCCCCCN=C(N)N
activity change, negative = cytotoxicity [1]: -8.49% [at 2.72 µM]
activation (H2AX phosphorylation) [2]: -1.39% [at 5.45 µM]
activation [3]: 0.622% [at 2.67 µM]
activity change, negative = cytotoxicity [4]: -0.757% [at 5.43 µM]
activity change, negative = cytotoxicity [5]: -4.51% [at 2.72 µM]
Potency [6]: 1200 nM (active)
cytotoxicity [18]: 9.65% [at 2.72 µM]
activity change, negative = cytotoxic [7]: 1.81% [at 2.72 µM]
cytotoxicity increase [8]: 10.9% [at 2.72 µM]
viability change, negative = cytotoxic [10]: -3.99% [at 2.72 µM]
Potency [11]: 1070 nM (active)
activity change [12]: 11.7% [at 2.72 µM, active compounds read high]
cytotoxicity increase [13]: -5.75% [at 2.72 µM]
activity change, negative = cytotoxic [14]: -5.5% [at 2.72 µM]
cytotoxicity [15]: -6.79% [at 2.72 µM]
activity change, negative = cytotoxicity [17]: 2.39% [at 2.72 µM]

CCc1ccccc1N
Potency [1]: inactive
Potency [2]: inactive
outcome [3]: inactive
Potency [4]: inactive
Potency [5]: inactive
Potency [18]: inactive
Potency [7]: inactive
Potency [8]: inactive
Potency [9]: inactive
Potency [10]: inactive
max response [11]: 1.07%
Potency [12]: inactive
Potency [13]: inactive
Potency [15]: inactive
Potency [16]: inactive
outcome [17]: inactive

CCCCCBr
Potency [1]: inactive
Potency [2]: inactive
outcome [3]: inactive
Potency [4]: inactive
Potency [5]: inactive
Potency [18]: inactive
Potency [7]: inactive
Potency [8]: inactive
Potency [10]: inactive
Potency [12]: inactive
Potency [13]: inactive
Potency [14]: inactive
Potency [15]: inactive
Potency [16]: inactive
outcome [17]: inactive

O=C1NC(=O)C(=O)C(=O)N1
Potency [1]: inactive
Potency [2]: inactive
outcome [3]: inactive
Potency [4]: inactive
Potency [6]: inactive
Potency [18]: inactive
Potency [7]: inactive
Potency [8]: inactive
Potency [9]: inactive
Potency [10]: inactive
max response [11]: 6.33%
Potency [12]: inactive
Potency [13]: inactive
Potency [14]: inactive
Potency [15]: inactive
Potency [16]: inactive
outcome [17]: inactive

O=C(Cc1ccccc1)c1ccccc1
Potency [1]: inactive
Potency [2]: inactive
outcome [3]: inactive
Potency [4]: inactive
Potency [5]: inactive
Potency [6]: inactive
Potency [18]: inactive
Potency [7]: inactive
Potency [8]: inactive
Potency [10]: inactive
max response [11]: 4.41%
Potency [12]: inactive
Potency [13]: inactive
Potency [15]: inactive
Potency [16]: inactive
outcome [17]: inactive

O=C(O)c1cc(Cl)ccc1Cl
Potency [1]: inactive
Potency [2]: inactive
outcome [3]: inactive
Potency [4]: inactive
Potency [5]: inactive
Potency [6]: inactive
Potency [18]: inactive
Potency [7]: inactive
Potency [8]: inactive
Potency [10]: inactive
max response [11]: 8.52%
Potency [12]: inactive
Potency [13]: inactive
Potency [14]: inactive
Potency [15]: inactive
Potency [16]: inactive
outcome [17]: inactive

CCC1(CC)C(=O)NC(=O)NC1=O
Potency [1]: inactive
Potency [2]: inactive
outcome [3]: inactive
Potency [4]: inactive
Potency [6]: inactive
Potency [18]: inactive
Potency [7]: inactive
Potency [8]: inactive
Potency [9]: inactive
Potency [10]: inactive
max response [11]: 0.988%
Potency [12]: inactive
Potency [13]: inactive
Potency [14]: inactive
outcome [17]: inactive

C[C@H]1O[C@H](OC2[C@@H](O)[C@@H](O)C(O)[C@H](O)[C@H]2O)[C@@H](N)C[C@@H]1N=C(N)C(=O)O (stereo not given in full)
Potency [1]: inactive
Potency [2]: inactive
outcome [3]: inactive
Potency [4]: inactive
Potency [6]: inactive
Potency [18]: inactive
Potency [7]: inactive
Potency [8]: inactive
Potency [10]: inactive
max response [11]: 5.07%
Potency [12]: inactive
Potency [13]: inactive
Potency [14]: inactive
Potency [15]: inactive
Potency [16]: inactive
outcome [17]: inactive
